The source of these data is PubChem BioAssay (NCATS).

Experiment [1] concerns the target Lysosomal acid glucosylceramidase (Homo sapiens) (UniProt P04062). As to the kind of experiment: Glucocerebrosidase-p2 (AID 348; in the data active means potency below about 10 µM; further: potency means the concentration at half of the fitted maximal effect). To be noted: purified GBA, blue fluorogenic substrate, 40 min. The gist of the method: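 Compounds titrated from 0.6 nM upwards against 0.2 nM enzyme in pH 5.9 citric acid/KH2PO4, taurocholate, tween-20; blue fluorogenic substrate 80 uM, 40 min room temperature, stopped and read Ex 365/Em 440 for AC50.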

Experiment [2] can be described thus: AP1 Signaling Pathway (AID 357; active means well fitted curve in either direction with a large enough effect, not every such curve was filed as active;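 further: ME-180 reporter cells stimulated with EGF at its EC50 level; on the % scale 0 is the no-effect control and ±100 the full control effect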). The settings on record: ME-180 AP-1-bla reporter, EGF-induced, beta-lactamase ratio, 5 h; at 7.69 µM (top of the series) unless noted. Put shortly:
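A ratiometric CCF4 readout (405 nm excitation; 460 and 530 nm emission) quantified AP-1-driven beta-lactamase in ME-180 cells after 5 h with compound and EC50 EGF; AC50 values were derived for activators and inhibitors.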

The target of experiment [3] is Cytochrome P450 1A2 (Homo sapiens) (UniProt P05177). Nature of the experiment: p450-cyp1a2 (AID 410; calls by dose curve; further: potency means the concentration at half of the fitted maximal effect). To be noted: recombinant CYP1A2, luciferin-ME demethylation, luminescence; series mostly up to 57 µM. The gist of the method: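 Human CYP1A2 (20nM) demethylated Luciferin-ME at its Km (100uM) in 100mM KPO4. After 10 min compound preincubation, NADPH regeneration ran the reaction 60 min at room temperature. Luciferin was read by luminescence, normalized to 57 uM furafylline.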

The nature of experiment [4]: NFAT Signaling Pathway (AID 444; active means well fitted curve in either direction with a large enough effect, not every such curve was filed as active;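 further: carbachol stimulus at about its EC50 of 1 µM final; on the % scale 0 is the no-effect control and ±100 the full control effect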). The settings on record: Jurkat NFAT-bla M1, carbachol, beta-lactamase ratio, 5 h; at 7.69 µM (top of the series) unless noted. Put shortly:
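Read-out: CCF4 FRET ratio (460 nm/530 nm) after 1 h RT dye loading, used for %activity and AC50 from titration series. Cells: Jurkat NFAT-β-lactamase/M1 line, treated with compound plus 1 uM carbachol for 5 h, 37 °C.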

Experiment [5] can be described thus: Stat Signaling Pathway (AID 446; active means well fitted curve in either direction with a large enough effect, not every such curve was filed as active;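 further: ME-180 cervical cancer cells given 40 pM IL-6 alongside compound; SIE-controlled beta-lactamase reporter measured as 460/530 nm FRET emission ratio; on the % scale 0 is the no-effect control and ±100 the full control effect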). To be noted: ME-180 SIE beta-lactamase reporter, IL-6 stimulated, 5 h; at 7.69 µM (top of the series) unless noted. Put shortly:
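Reporter line: ME-180 cervical carcinoma, SIE-beta-lactamase. Treatment: compound with 40 pM IL-6, 5 hrs, 37 C, in low-serum OPTI-MEM with 10 mM HEPES pH 7.3. Detection: 460/530 nm fluorescence.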

Experiment [6] addresses Glucocorticoid receptor (Homo sapiens) (UniProt P04150). Nature of the experiment: GR-GFP Redistribution (AID 450;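 active means compounds whose dose series gives a full or clear partial fitted curve of increased nuclear translocation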; further: potency means the concentration at half of the fitted maximal effect). To be noted: U2OS GR-GFP nuclear translocation, laser cytometry, 2 h.
The target is the same in experiment [7]. As to the kind of experiment: GR-EFC Redistribution (AID 451; calls by dose curve; further: potency means the concentration at half of the fitted maximal effect). To be noted: CHO-K1 GR-EFC translocation, beta-gal luminescence, 2 h. Put shortly: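 Translocation of GR-ED fusion to nuclear EA restores b-gal, read by luminescence after 1 h room-temperature detection. Engineered CHO-K1 biosensor cells, 1,000/well, exposed 2 h at 37 C to titrations up to 46 uM final.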

In experiment [8] the target is Mitogen-activated protein kinase 10 (Mus musculus) (UniProt Q61831). As to the kind of experiment: JNK3 AlphaScreen Assay (AID 530; active means well fitted curve in either direction with a large enough effect, not every such curve was filed as active;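 further: kinase came from lysate of stimulated human HepG2 cells; signal reports phosphorylation of biotinylated GST-cJun 1-79 at Ser73 with 10 µM ATP; on the % scale 0 is the no-effect control and ±100 the full control effect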). The settings on record: JNK3 lysate, c-Jun phosphorylation; series mostly up to 57.1 µM. Put shortly: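 Room-temperature AlphaScreen kinase assay; pre-activated HepG2 lysate as JNK3 source, biotin-GST-cJun(1-79) substrate, 10 uM ATP, compound 15 min preincubation.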

Experiment [9] deals with Cytochrome P450 3A4 (Homo sapiens) (UniProt P08684). Nature of the experiment: qHTS Assay for Inhibitors and Substrates of Cytochrome P450 3A4 (AID 884). Further: potency means the concentration at half of the fitted maximal effect; nearly all actives have a fitted effect of over 50% in size. To be noted: recombinant CYP3A4, Luciferin-PPXE luminescence; series mostly up to 57.1 µM. The gist of the method:
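20 nM human CYP3A4 with 25 uM Luciferin-PPXE (at KM) in 200 mM KPO4, preincubated 10 min with compound; NADPH regeneration started a 60 min RT reaction. Luciferin detected by luminescence, normalized to 57 uM ketoconazole as full inhibition.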
In general terms: Quantitative high-throughput screening tests each substance at several concentrations.

Experiment [10] has the same target. Nature of the experiment: qHTS Assay for Activators of Cytochrome P450 3A4 (AID 885). Further: nearly all actives have a fitted effect of over 65% in size. To be noted: recombinant CYP3A4, Luciferin-PPXE luminescence, 60 min; series mostly up to 57.1 µM. Put shortly: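 Signal was normalized against complete inhibition by 57 uM ketoconazole. The reaction used 20nM CYP3A4 with 25uM Luciferin-PPXE, 10-min compound preincubation and a 60-min NADPH-supported step at RT.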

Experiment [11] addresses Cytochrome P450 2C19 (Homo sapiens) (UniProt P33261). As to the kind of experiment: qHTS Assay for Inhibitors and Substrates of Cytochrome P450 2C19 (AID 899). Further: potency means the concentration at half of the fitted maximal effect; nearly all actives have a fitted effect of over 60% in size. To be noted: recombinant CYP2C19, luciferin-H EGE luminescence; series mostly up to 57.1 µM. Put shortly: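 Luminescence readout of luciferin formed from 10uM Luciferin-H EGE (KM level) by 5 nM CYP2C19 in 50mM KPO4. 60 min NADPH-driven reaction at 37C after 10 min compound preincubation; data scaled to 57uM ketoconazole inhibition.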

The target in experiment [12] is Dual specificity protein kinase CLK4 (Homo sapiens) (UniProt Q9HAZ1). Nature of the experiment: qHTS Assay for Inhibitors of CDC-like Kinase 4 (Kinase-Glo Assay) (AID 1770). Further: nearly all actives have a fitted effect of over 65% in size. Further: potency means the concentration at half of the fitted maximal effect. To be noted: recombinant Clk4, Kinase-Glo ATP depletion luminescence; series mostly up to 66.7 µM. Put shortly:
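Substrate mix (RS peptide 100 uM, ATP 1 uM) dispensed, compound pinned in, then Clk4 added to 25 nM final. Incubated 4.5 h at RT; Kinase-Glo reagent added, luminescence read after 5 min.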

Experiment [13] shares this target. As to the kind of experiment: qHTS Assay for Inhibitors of CDC-like Kinase 4 (ADP-Glo Assay) (AID 1771). Further: nearly all actives have a fitted effect of over 70% in size. Further: potency means the concentration at half of the fitted maximal effect. To be noted: recombinant CLK4, ADP-Glo luminescence; series mostly up to 80 µM. Put shortly:
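Clk4 (25 nM) was incubated 1 hr at room temperature with 100 uM RS repeat peptide and 1 uM ATP in buffer with 2 mM MgCl2, 0.5 mM EGTA, 2.5 mM DTT. ADP formed was quantified by ADP-Glo luminescence.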

Experiment [14] concerns the target Ubiquitin carboxyl-terminal hydrolase 1 (Homo sapiens) (UniProt O94782). Nature of the experiment: Inhibitors of USP1/UAF1: Pilot qHTS (AID 504865).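 Further: rhodamine fluorescence freed from ubiquitin-rhodamine substrate followed over time; top concentration of the series differs between compounds; on the % scale 0 is the no-effect control and ±100 the full control effect; nearly all actives have a fitted effect of over 35% in size.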 The settings on record: purified USP1/UAF1, Ub-rhodamine cleavage fluorescence; series mostly up to 54.9 µM. Put shortly:
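In 50mM HEPES pH 7.8 containing 0.5mM EDTA, 1mM TCEP, 0.1 mg/ml BSA and 0.01% Tween-20, 1nM USP1/UAF1 is exposed to compound for 15 min, then Ub-Rho (150nM final) is added and fluorescence is read over time.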

Experiment [15] can be described thus: Primary qHTS for small molecule stabilizers of the endoplasmic reticulum resident proteome: Secreted ER Calcium Modulated Protein (SERCaMP) assay (AID 1508630). Further: on the % scale 0 is the no-effect control and ±100 the full control effect. The settings on record: SH-SY5Y GLuc-SERCaMP (Gaussia luciferase released on ER calcium loss) secretion, thapsigargin, luminescence; series mostly up to 38.4 µM. Put shortly:
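GLuc-SERCaMP-expressing SH-SY5Y cells, pretreated 16 h with compound, are challenged with thapsigargin to empty ER calcium stores; after 4 h, coelenterazine is added directly to the medium and luminescence is imaged.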

Experiment [16] addresses 3',5'-cyclic-AMP phosphodiesterase 4B (Homo sapiens) (UniProt Q07343). Nature of the experiment: qHTS Assay for Inhibitors of PDE-IV (AID 607; active means well fitted activation curve with a large enough effect in the main read-out, with a control signal flat, not every such curve was filed as active; further: % of control where 0% means no effect). To be noted: HEK293 ACTOne CNG channel cells, membrane potential fluorescence; series mostly up to 22.9 µM. The gist of the method: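 Cell-based read-out of cAMP via a modified cyclic nucleotide-gated channel and membrane potential dye (535/590 nm) in HEK293 cells expressing PDE4 endogenously. Compounds tested up to 22.9 uM final; 100 uM RO 20-1724 reference.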

The target of experiment [17] is Cytochrome P450 2D6 (Homo sapiens) (UniProt P10635). Nature of the experiment: qHTS Assay for Inhibitors and Substrates of Cytochrome P450 2D6 (AID 891). Further: potency means the concentration at half of the fitted maximal effect; nearly all actives have a fitted effect of over 60% in size. The settings on record: recombinant CYP2D6, luciferin-ME EGE luminescence; series mostly up to 57.1 µM. The gist of the method: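 Human CYP2D6 (5 nM) with 30 uM Luciferin-ME EGE (at Km) in 100 mM KPO4, compound preincubated 10 min, then NADPH regeneration system for 60 min at room temperature. Luciferin read by luminescence; normalized to 1.43 uM quinidine.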

Values without a mark were called inactive. Records with an inconclusive call do not appear. Active and inactive are the calls of the source. Unless noted, the call rests on the fitted dose curve; in most records, active means well fitted curve in the direction sought with a large enough effect; inconclusive means small, poorly fitted or top-dose-only effect, or another doubt; inactive means no such curve, though single readings can be large; an effect the other way counts as inactive or inconclusive.

Chain of Ubiquitin carboxyl-terminal hydrolase 1 (Homo sapiens) (O94782 whole entry, looked up): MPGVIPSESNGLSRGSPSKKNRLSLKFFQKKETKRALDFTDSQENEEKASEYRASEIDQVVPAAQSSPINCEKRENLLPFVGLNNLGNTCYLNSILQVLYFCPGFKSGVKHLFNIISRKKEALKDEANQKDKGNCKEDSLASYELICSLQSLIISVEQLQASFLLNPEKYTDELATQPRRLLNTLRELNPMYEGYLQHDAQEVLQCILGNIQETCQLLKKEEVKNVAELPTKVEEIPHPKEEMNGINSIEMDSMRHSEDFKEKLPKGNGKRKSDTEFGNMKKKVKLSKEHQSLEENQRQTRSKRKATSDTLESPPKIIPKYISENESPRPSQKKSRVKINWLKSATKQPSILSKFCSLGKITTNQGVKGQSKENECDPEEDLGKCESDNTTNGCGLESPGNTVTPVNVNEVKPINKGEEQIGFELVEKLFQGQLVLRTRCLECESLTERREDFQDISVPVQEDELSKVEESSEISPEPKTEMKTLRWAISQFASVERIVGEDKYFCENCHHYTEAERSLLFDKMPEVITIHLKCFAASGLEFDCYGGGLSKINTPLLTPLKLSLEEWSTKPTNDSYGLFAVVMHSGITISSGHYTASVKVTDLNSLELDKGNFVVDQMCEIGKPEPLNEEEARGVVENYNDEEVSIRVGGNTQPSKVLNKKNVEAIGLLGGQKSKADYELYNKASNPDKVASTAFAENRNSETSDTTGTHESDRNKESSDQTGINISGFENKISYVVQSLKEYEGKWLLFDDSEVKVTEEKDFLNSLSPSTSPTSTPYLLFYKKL
Chain of Cytochrome P450 1A2 (Homo sapiens) (P05177 whole entry, looked up): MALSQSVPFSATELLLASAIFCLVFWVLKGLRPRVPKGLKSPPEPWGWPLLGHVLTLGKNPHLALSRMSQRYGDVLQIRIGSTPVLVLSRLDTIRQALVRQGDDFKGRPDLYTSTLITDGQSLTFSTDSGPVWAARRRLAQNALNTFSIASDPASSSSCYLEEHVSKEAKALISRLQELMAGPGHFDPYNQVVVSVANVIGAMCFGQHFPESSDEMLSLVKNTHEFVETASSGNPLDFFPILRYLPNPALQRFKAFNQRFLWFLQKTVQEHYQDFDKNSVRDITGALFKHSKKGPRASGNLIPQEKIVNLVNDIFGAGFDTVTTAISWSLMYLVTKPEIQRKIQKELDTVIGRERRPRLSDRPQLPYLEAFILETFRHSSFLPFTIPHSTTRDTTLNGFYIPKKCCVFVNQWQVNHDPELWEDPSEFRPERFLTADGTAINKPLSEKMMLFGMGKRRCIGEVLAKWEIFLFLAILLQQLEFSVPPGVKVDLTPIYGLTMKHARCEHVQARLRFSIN
Chain of Glucocorticoid receptor (Homo sapiens) (P04150 whole entry, looked up, the tested form may be a part): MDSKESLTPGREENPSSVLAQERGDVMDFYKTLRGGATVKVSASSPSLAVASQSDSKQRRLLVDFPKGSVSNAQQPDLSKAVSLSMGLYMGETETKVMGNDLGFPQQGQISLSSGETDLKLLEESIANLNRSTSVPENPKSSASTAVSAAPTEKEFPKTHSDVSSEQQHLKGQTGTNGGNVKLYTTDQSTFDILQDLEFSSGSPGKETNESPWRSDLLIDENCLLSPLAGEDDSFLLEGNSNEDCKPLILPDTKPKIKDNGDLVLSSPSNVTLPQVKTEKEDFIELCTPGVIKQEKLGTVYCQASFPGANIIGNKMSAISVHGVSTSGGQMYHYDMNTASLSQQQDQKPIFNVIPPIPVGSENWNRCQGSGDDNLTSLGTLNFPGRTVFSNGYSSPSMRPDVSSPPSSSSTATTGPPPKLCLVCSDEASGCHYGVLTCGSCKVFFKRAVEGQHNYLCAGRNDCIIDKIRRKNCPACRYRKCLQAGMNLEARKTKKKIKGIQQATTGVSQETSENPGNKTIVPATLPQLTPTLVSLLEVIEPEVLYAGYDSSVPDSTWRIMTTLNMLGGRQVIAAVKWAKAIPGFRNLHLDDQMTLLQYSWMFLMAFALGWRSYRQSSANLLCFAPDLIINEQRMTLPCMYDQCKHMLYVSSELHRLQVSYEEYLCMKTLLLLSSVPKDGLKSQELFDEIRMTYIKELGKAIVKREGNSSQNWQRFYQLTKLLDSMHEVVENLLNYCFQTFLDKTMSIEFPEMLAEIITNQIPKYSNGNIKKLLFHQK
Chain of Cytochrome P450 3A4 (Homo sapiens) (P08684 whole entry, looked up): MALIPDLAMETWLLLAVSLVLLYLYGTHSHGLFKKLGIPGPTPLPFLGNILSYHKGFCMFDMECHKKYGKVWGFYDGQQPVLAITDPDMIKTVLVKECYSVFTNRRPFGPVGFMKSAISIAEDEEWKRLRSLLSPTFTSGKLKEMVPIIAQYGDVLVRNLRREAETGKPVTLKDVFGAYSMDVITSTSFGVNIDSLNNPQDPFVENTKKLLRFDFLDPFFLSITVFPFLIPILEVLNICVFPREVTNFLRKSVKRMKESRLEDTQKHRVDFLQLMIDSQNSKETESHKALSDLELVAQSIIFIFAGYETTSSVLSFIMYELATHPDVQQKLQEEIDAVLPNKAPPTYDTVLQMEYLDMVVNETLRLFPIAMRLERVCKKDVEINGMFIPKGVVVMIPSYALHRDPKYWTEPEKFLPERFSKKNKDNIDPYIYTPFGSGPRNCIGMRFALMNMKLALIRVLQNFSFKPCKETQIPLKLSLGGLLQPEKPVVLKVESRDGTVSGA
Chain of Dual specificity protein kinase CLK4 (Homo sapiens) (Q9HAZ1 whole entry, looked up): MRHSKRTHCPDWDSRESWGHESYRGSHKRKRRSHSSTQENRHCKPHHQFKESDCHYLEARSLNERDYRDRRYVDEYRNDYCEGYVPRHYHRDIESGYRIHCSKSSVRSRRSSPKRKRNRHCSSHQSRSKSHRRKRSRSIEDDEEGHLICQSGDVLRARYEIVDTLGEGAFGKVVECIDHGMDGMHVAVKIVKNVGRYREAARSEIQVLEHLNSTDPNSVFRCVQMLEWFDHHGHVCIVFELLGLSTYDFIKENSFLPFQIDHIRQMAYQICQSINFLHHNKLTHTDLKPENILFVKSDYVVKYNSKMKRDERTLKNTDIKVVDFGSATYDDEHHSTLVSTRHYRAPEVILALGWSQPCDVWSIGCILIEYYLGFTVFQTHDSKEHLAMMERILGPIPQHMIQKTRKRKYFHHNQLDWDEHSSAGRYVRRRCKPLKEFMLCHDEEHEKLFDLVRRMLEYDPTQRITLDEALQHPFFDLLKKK
Chain of Lysosomal acid glucosylceramidase (Homo sapiens) (P04062 whole entry, looked up): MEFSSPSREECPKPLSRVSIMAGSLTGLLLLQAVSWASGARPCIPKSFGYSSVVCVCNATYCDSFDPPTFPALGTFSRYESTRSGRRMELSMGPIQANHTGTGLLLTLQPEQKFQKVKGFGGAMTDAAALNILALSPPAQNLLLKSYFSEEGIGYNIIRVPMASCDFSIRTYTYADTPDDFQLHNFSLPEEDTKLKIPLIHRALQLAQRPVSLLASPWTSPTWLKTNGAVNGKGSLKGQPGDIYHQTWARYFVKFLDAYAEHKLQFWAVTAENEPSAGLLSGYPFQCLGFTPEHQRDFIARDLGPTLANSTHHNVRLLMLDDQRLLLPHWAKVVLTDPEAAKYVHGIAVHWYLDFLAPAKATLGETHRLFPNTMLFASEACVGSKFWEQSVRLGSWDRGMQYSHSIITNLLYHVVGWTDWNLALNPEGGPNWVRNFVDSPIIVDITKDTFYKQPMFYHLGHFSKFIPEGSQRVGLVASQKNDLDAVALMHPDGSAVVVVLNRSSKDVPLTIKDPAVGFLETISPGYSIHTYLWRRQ
Chain of 3',5'-cyclic-AMP phosphodiesterase 4B (Homo sapiens) (Q07343 whole entry, looked up): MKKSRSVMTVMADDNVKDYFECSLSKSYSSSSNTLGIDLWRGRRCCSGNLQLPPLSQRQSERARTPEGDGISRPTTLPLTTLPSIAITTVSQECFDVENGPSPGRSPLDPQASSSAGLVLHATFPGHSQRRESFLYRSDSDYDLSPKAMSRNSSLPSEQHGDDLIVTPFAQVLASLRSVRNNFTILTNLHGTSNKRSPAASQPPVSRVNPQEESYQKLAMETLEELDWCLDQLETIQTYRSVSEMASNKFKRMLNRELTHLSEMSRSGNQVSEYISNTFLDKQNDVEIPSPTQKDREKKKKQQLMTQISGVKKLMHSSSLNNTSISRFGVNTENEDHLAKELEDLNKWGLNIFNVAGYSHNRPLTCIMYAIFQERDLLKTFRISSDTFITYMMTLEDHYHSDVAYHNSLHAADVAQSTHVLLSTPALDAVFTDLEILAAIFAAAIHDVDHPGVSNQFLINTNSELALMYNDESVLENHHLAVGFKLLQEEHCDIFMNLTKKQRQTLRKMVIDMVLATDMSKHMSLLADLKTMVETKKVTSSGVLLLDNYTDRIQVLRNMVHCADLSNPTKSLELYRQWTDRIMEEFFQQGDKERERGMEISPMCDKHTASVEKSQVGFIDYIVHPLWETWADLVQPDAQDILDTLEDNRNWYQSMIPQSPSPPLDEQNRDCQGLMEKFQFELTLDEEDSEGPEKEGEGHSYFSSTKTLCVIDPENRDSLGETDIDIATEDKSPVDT
Chain of Cytochrome P450 2C19 (Homo sapiens) (P33261 whole entry, looked up): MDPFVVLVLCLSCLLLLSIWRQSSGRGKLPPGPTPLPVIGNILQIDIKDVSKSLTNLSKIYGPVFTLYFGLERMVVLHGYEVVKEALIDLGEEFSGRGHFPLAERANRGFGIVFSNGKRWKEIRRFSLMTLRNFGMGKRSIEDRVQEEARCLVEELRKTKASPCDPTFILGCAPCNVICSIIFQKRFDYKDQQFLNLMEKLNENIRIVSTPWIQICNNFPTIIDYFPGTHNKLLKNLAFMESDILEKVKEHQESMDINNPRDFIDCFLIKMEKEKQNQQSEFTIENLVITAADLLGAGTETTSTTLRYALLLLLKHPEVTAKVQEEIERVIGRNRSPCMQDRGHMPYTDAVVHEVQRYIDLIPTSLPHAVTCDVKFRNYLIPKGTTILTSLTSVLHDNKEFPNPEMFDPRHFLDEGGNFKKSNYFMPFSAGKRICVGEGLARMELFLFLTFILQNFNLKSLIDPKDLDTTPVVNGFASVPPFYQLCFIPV

`c1ccc(Nc2nc(-c3ccc4c(c3)OCO4)nc3ccccc23)cc1`: the Potency in experiment [1] was 9.63 µM (active); in [3], 1.26 µM (active); in [6] it was over 46 µM; in experiment [7] it was over 46 µM; in [9], 5.01 µM (active); in experiment [11], 3.16 µM (active). Moreover, the Potency in experiment [12] was 28.2 µM (active); in experiment [13], 31.6 µM (active). The activity change, negative = inhibition in [2] was -19.9%; in experiment [4] it was -26.1%. Further, the activity, negative = inhibition in experiment [5] is -2.81%. Also, the Potency entry in experiment [8], in experiment [10] and in [14] was “inactive” in each case. In addition, the outcome in [15] was inactive.

As for `FC(F)(F)c1ccccc1-c1ccc2ncnc(NC3CC3)c2c1`, the Potency was over 11.4 µM in [1]; 0.316 µM (active) in [3]; over 46 µM in experiment [6]; over 46 µM in experiment [7]; 1.58 µM (active) in [9]; 2 µM (active) in experiment [11]. Besides, the Potency in [12] and in [13] was 25.1 µM (active) in each case. The activity change, negative = inhibition in experiment [2] is 10%. In addition, the activity, negative = inhibition in experiment [5] was -18.8%. Further, the Potency entry in experiment [8] and in experiment [10] was “inactive” throughout. For the same compound, in experiment [15], the outcome was inactive.

As for `COc1ccc2[nH]cc(CCNc3ccnc(-c4cccnc4)n3)c2c1`, the Potency was over 11.4 µM in experiment [1]; 0.251 µM (active) in experiment [3]; over 46 µM in experiment [6]; over 46 µM in experiment [7]; 1.26 µM (active) in experiment [9]; 1.26 µM (active) in experiment [17]. In addition, the figures for the Potency in [12] and in [13] were 12.6 µM (active) and 14.1 µM (active), respectively. Also, the activity change, negative = inhibition in [4] is 11.3%. Besides, the activity, negative = inhibition in experiment [5] is -3.13%. The Potency entry in [8], in experiment [16], in [10] and in experiment [14] was “inactive” each time. Besides, in [15], the result was inactive.

Take `COCCn1c(=O)c(-c2ccc(OC)cc2)nc2cnc(OCc3ccccc3)nc21`: the Potency was over 11.4 µM in [1], over 9.22 µM in [6] and over 46 µM in experiment [7]. In addition, the activity change, negative = inhibition in experiment [2] is -11.8%. Moreover, in [5], the activity, negative = inhibition was 7.46%. Further, the Potency entry in experiment [8], in [10], in experiment [12], in [13] and in experiment [14] was “inactive” in each case. In addition, the outcome in [15] was inactive.

Regarding `Cc1cccc(CNc2cc(-c3ccccc3Cl)ncn2)c1`, the Potency in experiment [1] was over 11.4 µM; in experiment [3], 3.16 µM (active); in [6], over 46 µM; in experiment [7], over 46 µM; in experiment [12], 28.2 µM (active); in experiment [13], 28.2 µM (active). Besides, the figures for the activity change, negative = inhibition in [2] and in [4] were 13.1% and -3.92%, respectively. Besides, the activity, negative = inhibition in experiment [5] is 0.338%. In addition, the Potency entry in experiment [8], in [16] and in experiment [10] was “inactive” each time. Besides, the result in experiment [15] was inactive.

As for `FC(F)(F)c1ccccc1-c1nccc(-n2ccnc2)n1`, the Potency in [1] was over 11.4 µM; in [6] it was over 46 µM; in [7], over 46 µM; in experiment [12] it was 15.8 µM (active); in experiment [13] it was 25.1 µM (active). Also, the activity change, negative = inhibition in [2] is -7.77%; in experiment [4], 2.35%. Besides, the activity, negative = inhibition in experiment [5] was 0.859%. The Potency result in experiment [8] and in experiment [14] was “inactive” in each case. In addition, in [15], the result was inactive.
